Assay results: PubChem BioAssay AID2685 (National Center for Advancing Translational Sciences (NCATS), 2010)
Screen size: about 320,000 compounds; about 2,100 (0.66%) were called active. Roughly 53% stayed inconclusive and do not appear here. The call rests on the fitted dose curve; in most records, active means well fitted inhibition curve with a large enough effect in the signal ratio, with a control signal flat (not every such curve was filed as active); inconclusive means small, poorly fitted or top-dose-only effect, or effect the other way, or a change in a side signal; inactive means flat fitted curve, though single readings scatter; the % refers to the signal ratio. The list comes from a sample in which actives are over-represented; it also holds similar structures and randomly drawn compounds.

Assay: qHTS Assay for Lipid Storage Modulators in Drosophila S3 Cells;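 on cell number change: cells counted by Cell Tracker Red CMTPX staining in the red channel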; on lipid storage change, negative = inhibition: on the % scale 0 is the no-effect control and ±100 the full control effect
Conditions: BODIPY lipid droplet fluorescence, 18-24 h, cells fed with added oleic acid; cell number change: measured here: cell count max response; series mostly up to 46.1 µM
Procedure, shortened: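 Drosophila S3 cells loaded with oleic acid (400 uM, as added) and compounds at several concentrations; lipid droplets imaged by 488-nm laser-scanning cytometry, 500–530 nm intensity and object ratio to cell channel. Percent activity normalized to 20 uM Triacsin C.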
Potency means the concentration at half of the fitted maximal effect.

Row | SMILES | Potency | cell number change [%] | lipid storage change, negative = inhibition
1 | O=C1Nc2ncccc2OC1CCCl (stereo unspecified) | inactive | 11.9 | 
2 | COc1cc2c(cc1OC)C(c1ccccc1)N(C(=O)c1cccc(S(C)(=O)=O)c1)CC2 (stereo unspecified) | inactive | 14.6 | 
3 | O=C(OCc1cc(Cl)ccc1OC(F)F)c1cncc(Br)c1 | inactive |  | 
4 | O=C(C1COc2ccccc2O1)N1CCCCC1 (stereo unspecified) | inactive | 3.75 | 
5 | CCOc1ccc(/C=N/NC2=NCCCCC2)cc1 | inactive | 8.72 | 
6 | Cc1cc(C(=O)N/N=C/c2ccc(Cl)c([N+](=O)[O-])c2)c(C)n1-c1ccc(F)cc1 | inactive | -1.33 | 
7 | O=C(CSc1nc2ccccc2[nH]1)NCC1CCCO1 (stereo unspecified) | inactive | 1.54 | 
8 | O=C(Nc1ccc(Cl)c([N+](=O)[O-])c1)c1ccco1 | inactive | -24.9 | 
9 | CCCNS(=O)(=O)c1cccc2cccnc12 |  | 2.48 | -0.974% [at 9.22 µM] (inactive)
10 | CCOC(=O)c1c(NC(=O)c2ccc(S(=O)(=O)N3CCOCC3)cc2)sc2c1CCN(C(C)C)C2 | inactive | 6.84 | 
11 | Cc1ccc(C2C(C(=O)c3cc4ccccc4o3)=C(O)C(=O)N2CCN2CCOCC2)cc1 (stereo unspecified) | inactive | -0.236 | 
12 | CN(C)CCCCOc1ccccc1-c1ccccc1 | inactive | -4.23 | 
13 | CN1/C(=C\C=Nc2ccc3ccccc3c2)C(C)(C)c2ccccc21 | inactive | 6.9 | 
14 | CN(C(=O)/C=C/c1ccc([N+](=O)[O-])s1)c1ccccc1 | inactive | 5.5 | 
15 | COCCCNC(=O)CC(NS(=O)(=O)c1ccc(Cl)cc1)c1ccco1 (stereo unspecified) | 32.6 µM (active) |  | 
16 | CC(C)CC(=O)NC1(C(F)(F)F)C(=O)Nc2c1c(=O)n(C)c(=O)n2C (stereo unspecified) | 3.66 µM (active) | 2.2 | 
17 | FC(F)(F)c1ccccc1-n1c(CN2CCCCC2)n[nH]c1=S | inactive | -9.97 | 
18 | O=C(NC1CCSC1=O)c1ccc(Oc2cccc(C(F)(F)F)c2)nc1 (stereo unspecified) | inactive | -7.23 | 
19 | Cc1ccc(-c2nc(NC(=O)c3nn(C)cc3[N+](=O)[O-])sc2C)cc1 | inactive | 27.2 | 
20 | O=C(Cn1cc([N+](=O)[O-])cn1)Nc1nccs1 | inactive | 10.2 | 
21 | Cc1c([N+](=O)[O-])c([N+](=O)[O-])nn1CC(=O)NCCc1ccccc1 | inactive | 2.95 | 
22 | COc1ccc(NC(=O)C2CCN(S(=O)(=O)c3c(C)noc3C)CC2)cc1OC | inactive | 0.165 | 
23 | CS(=O)(=O)NCc1ccc(C(=O)NC2CCCCC2)cc1 | inactive |  | 

Row | SMILES | Potency | cell number change [%] | lipid storage change, negative = inhibition
24 | CC(=O)Nc1cccc(-c2nn[nH]n2)c1 | inactive | 9.02 | 
25 | CCc1cccc(CC)c1-n1c(SCC(=O)N2CCc3ccccc3C2)nnc1-c1cccnc1 | 16.4 µM (active) | 1.33 | 
26 | CCOC(=O)C1CCCN(CCC(=O)Nc2ccc(Br)c(C)c2)C1 (stereo unspecified) | 18.4 µM (active) | 4.56 | 
27 | CCc1ccc(-c2cc(C)no2)cc1S(=O)(=O)NCc1ccccc1OC | inactive | 2.29 | 
28 | Cn1c(=O)c(C(=O)NNC(=O)c2ccccc2F)c(O)c2ccccc21 | inactive | 13 | 
29 | O=[N+]([O-])c1ccc(/C=N/Nc2nc(N3CCCCC3)nc(N3CCCCC3)n2)cc1 | inactive | -0.784 | 
30 | COc1cccc2oc3ccc(C#Cc4ccccn4)cc3c(=O)c12 | 0.731 µM (active) | -5.09 | 
31 | Cc1ccc(S(=O)(=O)NCCC(=O)NCCOc2ccccc2)cc1 |  | 2.02 | -20.7% [at 0.0737 µM] (inactive)
32 | CN(c1ccccc1)S(=O)(=O)c1cccc(NC(=O)CN2CCc3ccccc3C2)c1 | inactive |  | 
33 | O=C(CCl)N1c2ccccc2SCC1c1ccccc1 (stereo unspecified) | 1.03 µM (active) | -4.27 | 
34 | C=C(C)Cn1c(SCC(=O)O)nnc1-c1ccc(C(C)(C)C)cc1 | 29.1 µM (active) | -3.69 | 
35 | CC(=O)N1CC(C)Sc2ccc(S(=O)(=O)NCc3ccc(Cl)cc3)cc21 (stereo unspecified) | inactive | 17.6 | 
36 | Cc1onc(-c2ccccc2Cl)c1C(=O)N1CCC(C)CC1 | inactive | -10.5 | 
37 | CCCCn1c(=O)[nH]c(=O)c2c1nc(-c1ccc(-c3ccccc3)cc1)n2C | 3.66 µM (active) | -2.7 | 
38 | Cc1cc(C)nc(SCC(=O)Nc2nccs2)n1 | inactive | 13.1 | 
39 | CCCCNCCOCCSc1ccc(Cl)cc1 | inactive | -17.4 | 
40 | CN1CCN(c2ccccc2NC(=O)c2ccc(-c3ccccc3[N+](=O)[O-])o2)CC1 | 6.51 µM (active) | -10.4 | 
41 | COc1ccc(N2CCN(C(=O)CSc3nc4ccccc4c(=O)[nH]3)CC2)cc1 | inactive | -2.61 | 
42 | CCN(CC)CC(=O)Nc1ccc(-c2nc3cc(NC(=O)CN(CC)CC)ccc3o2)cc1 | inactive | 0.429 | 
43 | CCOc1ccc(OCC)c(S(=O)(=O)NCc2ccccn2)c1 | inactive | -15.9 | 
44 | Fc1ccc(CN2CCN(C(c3ccccc3)c3ccccc3)CC2)cc1 | 16.4 µM (active) | -21.3 | 
45 | Cc1ccc(OCC(=O)Nc2ccc(S(=O)(=O)N3CCOCC3)cc2)c(C)c1 | inactive | 25.8 | 
